This passage reports growth results from PubChem BioAssay (NCI).

Holding throughout (experiment): NCI-60 one-dose screen, 48 h (100 = growth as untreated, 0 = no growth, -100 = all killed)
In one assay the test system is EKVX NSCLC. The note with it: 10 µM.
For another assay, the system named is SN12C renal. The conditions noted are these: 10 µM.
Another assay deals with UO-31 renal. The note with it: 10 µM.
A further assay has as its system TK-10 renal. The note with it: 10 µM unless noted.
In another assay the test system is ACHN renal. The note with it: 10 µM.
Another assay concerns CAKI-1 renal. The note with it: 10 µM.
The next assay relates to A498 renal. The conditions noted are these: 10 µM.
Another assay has as its system CCRF-CEM leukemia. The conditions noted are these: 10 µM.
Another assay relates to MOLT-4 leukemia. The conditions noted are these: 10 µM.

About 83,000 compounds went through this panel and 20% of them were active in at least one assay; those are over-represented in the sample as a whole.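 Results are percent growth after 48 hours of single-concentration exposure. 100 means growth as in untreated cells, lower positive values show inhibition; negative values down to -100 show cell death.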 A number with no mark means an inactive call. Activity calls are given as the source filed them. The calls were made as follows: active = growth percent below 10; inactive = the rest.

On to `COC(=O)Nc1nc2ccc(C(=O)c3cccs3)cc2[nH]1`, for which the growth in the assay with EKVX NSCLC is 37.8%; with SN12C renal, 29.6%; with UO-31 renal, 48.8%; with TK-10 renal, 61.6%; in the assay on ACHN renal, 40.5%; in the assay with CAKI-1 renal it was 19.8%. Besides, the growth with A498 renal is -1.63% (active); in the assay with CCRF-CEM leukemia it was 6.93% (active); in the assay with MOLT-4 leukemia, -13.6% (active).
`CCC(=O)Oc1ccc(OC)cc1`: the growth in the assay with EKVX NSCLC was 104%; with SN12C renal it was 101%; with UO-31 renal, 80.9%; in the assay with TK-10 renal, 84.4%; with ACHN renal, 101%; in the assay with CAKI-1 renal it was 98.3%. The growth is 101% in the assay on A498 renal, 101% in the assay on CCRF-CEM leukemia and 92.5% in the assay on MOLT-4 leukemia.
`COCCCC/C(=N\OCCN)c1ccc(C(F)(F)F)cc1`: the growth in the assay with EKVX NSCLC was 93.1%; in the assay on SN12C renal, 94%; in the assay with UO-31 renal, 74.1%; in the assay with TK-10 renal it was 98.9%; with ACHN renal it was 98.6%; in the assay with CAKI-1 renal, 83.5%. Further, the growth with A498 renal was 89.1%; in the assay on CCRF-CEM leukemia it was 101%; in the assay with MOLT-4 leukemia it was 96.7%.
Consider `CC1(C)Nc2cccc3c(N=Nc4ccc(N=Nc5ccccc5)c5ccccc45)ccc(c23)N1`, for which the growth in the assay with EKVX NSCLC is 78%; in the assay on SN12C renal it was 94.6%; in the assay on UO-31 renal, 54.2%; in the assay with ACHN renal it was 77.7%; with CAKI-1 renal, 88.1%; with A498 renal it was 103%. In addition, the figures for the growth with CCRF-CEM leukemia and in the assay with MOLT-4 leukemia were 107% and 115%, respectively.
For `CC(=O)c1ccc(C)c(N)c1`, the growth is 91.8% in the assay on EKVX NSCLC; 96% with SN12C renal; 81.4% in the assay on UO-31 renal; 98.5% in the assay on TK-10 renal; 101% with ACHN renal; 92.9% in the assay on CAKI-1 renal. Moreover, the growth with A498 renal was 95.4%; in the assay with CCRF-CEM leukemia it was 94.3%; with MOLT-4 leukemia it was 103%.
Consider `COc1cc([C@@H]2c3cc4c(cc3[C@H](O)[C@H]3COC(=O)[C@H]23)OCO4)cc(OC)c1OC`, for which the growth is 38.8% in the assay with EKVX NSCLC; 32.9% with SN12C renal; 48.2% in the assay on UO-31 renal; 51.4% with TK-10 renal; 34.6% in the assay with ACHN renal; 26.9% in the assay with CAKI-1 renal. Besides, the growth in the assay with A498 renal was -10.2% (active); in the assay on CCRF-CEM leukemia, 6.58% (active); with MOLT-4 leukemia it was -6.06% (active).
For the compound `COc1cc2nc3cc([N+](=O)[O-])ccc3c(Cl)c2cc1OC`, the growth with EKVX NSCLC was 83.3%; in the assay on SN12C renal it was 97.7%; in the assay on UO-31 renal it was 84.1%; in the assay on TK-10 renal it was 95.2%; with ACHN renal it was 91.9%; with CAKI-1 renal, 101%. The growth in the assay with A498 renal is 7.26% (active); in the assay on MOLT-4 leukemia, 107%.
On to `CC1Cc2ccccc2O1` (centres undefined), for which the growth is 122% in the assay with EKVX NSCLC; 106% with SN12C renal; 90.6% in the assay with UO-31 renal; 129% in the assay on TK-10 renal; 101% in the assay with ACHN renal; 102% in the assay on CAKI-1 renal. For the same compound, the figures for the growth in the assay with A498 renal, in the assay with CCRF-CEM leukemia and in the assay with MOLT-4 leukemia were 115%, 112% and 105%, respectively.
For `COC1=CC(=O)c2nc(Cl)ccc2C1=O`, the growth with EKVX NSCLC was 74%; in the assay with SN12C renal, -69.5% (active); in the assay on UO-31 renal it was 23.5%; in the assay on TK-10 renal, 84.2%; in the assay with ACHN renal, 42.6%; in the assay on CAKI-1 renal, 91.6%. For the same compound, the growth was 108% in the assay on A498 renal, 1.69% (active) in the assay on CCRF-CEM leukemia and -27.4% (active) in the assay with MOLT-4 leukemia.
For `O=S(=O)(O)c1cc(O)c2c(N=Cc3ccccc3O)c(S(=O)(=O)O)ccc2c1`, the growth in the assay on SN12C renal was 109%; in the assay with UO-31 renal, 73.2%; in the assay on TK-10 renal it was 118%; in the assay on ACHN renal, 101%; in the assay on CAKI-1 renal, 96.2%; in the assay with A498 renal, 107%. Also, the growth in the assay on MOLT-4 leukemia is 99.2%.
For the compound `CC(CC(=O)c1ccccc1)c1ccccc1` (centres undefined), the growth was 107% with SN12C renal; 95.4% with UO-31 renal; 90.1% in the assay with TK-10 renal; 115% in the assay with ACHN renal; 106% with CAKI-1 renal; 88.8% in the assay with A498 renal. Besides, the growth with CCRF-CEM leukemia is 98.4%; in the assay with MOLT-4 leukemia, 103%.
`O=C1OC(c2ccc(F)cc2)CC1CN1CCOCC1` (centres undefined): the growth in the assay with SN12C renal was 102%; in the assay on UO-31 renal, 83.5%; in the assay with TK-10 renal, 83.2%; in the assay on ACHN renal, 105%; in the assay on CAKI-1 renal it was 85.8%; in the assay on MOLT-4 leukemia, 102%.
With `Cc1cc(=O)n(-c2ccc(F)cc2)[nH]1`, the growth in the assay on SN12C renal was 104%; in the assay on UO-31 renal, 83.3%; in the assay with TK-10 renal it was 136%; with ACHN renal it was 96%; in the assay on CAKI-1 renal, 98.9%; with A498 renal, 99.7%. Moreover, in the assay on MOLT-4 leukemia, the growth is 99.7%.
Consider `CC(=O)OC(OC(C)=O)C1CCCO1` (centres undefined), for which the growth in the assay on EKVX NSCLC is 97.7%; with SN12C renal, 96.8%; in the assay on TK-10 renal, 103%; in the assay with ACHN renal, 98.7%; in the assay with CAKI-1 renal, 112%; in the assay on A498 renal, 106%. In addition, the growth is 109% with CCRF-CEM leukemia and 123% with MOLT-4 leukemia.
On to `O=[N+]([O-])c1ccccc1S(=O)c1ccccc1[N+](=O)[O-]`, for which the growth with SN12C renal is 99.7%; in the assay with UO-31 renal, 73.4%; in the assay on TK-10 renal it was 135%; with ACHN renal it was 106%; in the assay on CAKI-1 renal, 61.7%; in the assay on MOLT-4 leukemia it was 42%.
Take `COc1ccccc1N1CCN(C(=S)Nc2ccccc2)CC1`: the growth is 100% in the assay on SN12C renal; 75.3% in the assay with UO-31 renal; 95.6% in the assay with TK-10 renal; 100% with ACHN renal; 78.7% in the assay on MOLT-4 leukemia.
Turning to `COc1ccc(/C(C#N)=C2C=C/C(=N/O)c3ccccc3\2)cc1`, the growth with SN12C renal was 23.7%; in the assay on UO-31 renal, 31.1%; in the assay on TK-10 renal, 54.5%; with ACHN renal it was 22.6%; in the assay with CAKI-1 renal it was 25.5%; in the assay with A498 renal it was -8.12% (active). The growth with MOLT-4 leukemia is 19.2%.
As to `COc1cccc(COC(=O)Nc2ccccc2)c1OC`, the growth in the assay with SN12C renal was 96.9%; with UO-31 renal it was 99.5%; in the assay with TK-10 renal it was 107%; in the assay with ACHN renal, 104%; with CAKI-1 renal it was 88.5%; in the assay on A498 renal it was 105%. For the same compound, the growth in the assay with MOLT-4 leukemia is 100%.
In the case of `CC(CN1CCCCC1)NC(=O)c1scnc1-c1ccccc1` (centres undefined), the growth in the assay with SN12C renal is 106%; with UO-31 renal, 83.7%; with TK-10 renal it was 98.1%; with ACHN renal, 109%; in the assay with CAKI-1 renal, 87.3%; with MOLT-4 leukemia, 104%.
For `CC(=O)c1ccc(N=C(C#N)C2=C(O)c3ccccc3C2=O)cc1`, the growth in the assay with SN12C renal was 103%; in the assay on UO-31 renal, 90.8%; in the assay on TK-10 renal, 129%; in the assay on ACHN renal, 106%; in the assay on CAKI-1 renal it was 105%; in the assay on A498 renal, 88.1%. The growth was 104% in the assay on CCRF-CEM leukemia and 92.1% with MOLT-4 leukemia.
Regarding `Cc1ccccc1C1N=C2Oc3ccccc3C=C2C(=O)N1` (centres undefined), the growth in the assay with SN12C renal was 43.3%; in the assay on UO-31 renal it was 52%; with TK-10 renal, 53.7%; with ACHN renal, 50.6%; in the assay with CAKI-1 renal, 31.1%; in the assay on A498 renal it was -11.6% (active). For the same compound, the growth is 38.4% with CCRF-CEM leukemia and 44% in the assay with MOLT-4 leukemia.
Take `CCCCC(=O)c1ccc(OC)cc1`: the growth with SN12C renal was 105%; in the assay with UO-31 renal, 97%; with ACHN renal, 96.3%; in the assay on CAKI-1 renal it was 99.2%; with A498 renal, 84.1%; with CCRF-CEM leukemia, 92.1%. Besides, the growth in the assay with MOLT-4 leukemia was 104%.
With `COc1cc(/C=C/C(=O)c2ccccc2)cc(OC)c1OC`, the growth is 53.3% in the assay on SN12C renal; 49.7% in the assay with UO-31 renal; 112% in the assay with TK-10 renal; 51.1% in the assay with ACHN renal; -23.3% (active) in the assay on CAKI-1 renal; 28.8% in the assay with MOLT-4 leukemia.
As for `COc1ccc(/C=C/c2cccc[n+]2C)cc1`, the growth in the assay on SN12C renal was 110%; in the assay on UO-31 renal, 64.9%; in the assay with ACHN renal it was 91%; in the assay with CAKI-1 renal, 63%; in the assay with A498 renal it was 71%; in the assay with MOLT-4 leukemia, 102%.
As to `O=C(Nc1ccccc1)OCCc1ccccc1`, the growth was 95.3% in the assay on SN12C renal; 103% in the assay with UO-31 renal; 95.2% in the assay with TK-10 renal; 104% with ACHN renal; 88.5% in the assay on CAKI-1 renal; 101% with MOLT-4 leukemia.
Regarding `O=C(O)c1ccccc1NCc1ccco1`, the growth in the assay with EKVX NSCLC was 103%; in the assay on SN12C renal, 99.8%; in the assay with TK-10 renal it was 64.7%; in the assay on ACHN renal, 115%; in the assay on A498 renal, 99.9%; in the assay on CCRF-CEM leukemia, 98.6%. Moreover, the growth in the assay with MOLT-4 leukemia is 104%.
